The values that follow come from paper PMC7862700, “An all-to-all approach to the identification of sequence-specific readers for epigenetic DNA modifications on cytosine”.

Experiment in all cases: DAPPL (digital affinity profiling via proximity ligation, sequencing); 10 mM Tris-HCl pH 7.5, 50 mM NaCl, 1 mM DTT, 4% glycerol, room temperature, 30 min; GST-TFs on glutathione beads, 16-mer random dsDNA library, 0.1% formaldehyde crosslink after washing; high values mean tight binding
Experiment [1] concerns the target T1, FLI1 (Homo sapiens, UniProt Q01543 1-452).
T1 sequence: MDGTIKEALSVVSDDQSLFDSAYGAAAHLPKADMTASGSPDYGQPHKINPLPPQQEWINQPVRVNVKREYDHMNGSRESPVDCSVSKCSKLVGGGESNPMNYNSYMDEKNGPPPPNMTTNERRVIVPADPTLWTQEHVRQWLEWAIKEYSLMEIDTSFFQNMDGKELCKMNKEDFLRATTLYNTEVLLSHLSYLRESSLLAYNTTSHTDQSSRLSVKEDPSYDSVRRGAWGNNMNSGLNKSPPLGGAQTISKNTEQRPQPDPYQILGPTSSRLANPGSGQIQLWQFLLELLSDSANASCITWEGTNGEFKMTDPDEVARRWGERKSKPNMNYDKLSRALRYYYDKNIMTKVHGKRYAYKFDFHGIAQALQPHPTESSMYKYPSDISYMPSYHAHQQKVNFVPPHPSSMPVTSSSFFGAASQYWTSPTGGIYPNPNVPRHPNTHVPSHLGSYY
The settings on record: protein: recombinant; tags: N-terminal GST; dsDNA, one strand shown. In outline:
(§1)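 Sequencing on an Illumina NextSeq500 followed washing, crosslinking with 0.1% formaldehyde, proximity ligation (BsaI/T4 ligase, 1 h, 37 °C) and PCR amplification of pools that had been incubated for 30 min at room temperature with 200 nmole of a random double-stranded 16-mer DNA library in Tris/NaCl/DTT/glycerol buffer. Each pool held DNA-barcoded human transcription factors, expressed in yeast as GST fusions and captured on glutathione beads, plus a tag-only sample. Binding signal is a hexamer's read frequency for a factor divided by its frequency in the tag-only sample.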

Experiment [2] concerns the target T2, ELK1 (Homo sapiens, UniProt P19419 1-428).
T2 sequence: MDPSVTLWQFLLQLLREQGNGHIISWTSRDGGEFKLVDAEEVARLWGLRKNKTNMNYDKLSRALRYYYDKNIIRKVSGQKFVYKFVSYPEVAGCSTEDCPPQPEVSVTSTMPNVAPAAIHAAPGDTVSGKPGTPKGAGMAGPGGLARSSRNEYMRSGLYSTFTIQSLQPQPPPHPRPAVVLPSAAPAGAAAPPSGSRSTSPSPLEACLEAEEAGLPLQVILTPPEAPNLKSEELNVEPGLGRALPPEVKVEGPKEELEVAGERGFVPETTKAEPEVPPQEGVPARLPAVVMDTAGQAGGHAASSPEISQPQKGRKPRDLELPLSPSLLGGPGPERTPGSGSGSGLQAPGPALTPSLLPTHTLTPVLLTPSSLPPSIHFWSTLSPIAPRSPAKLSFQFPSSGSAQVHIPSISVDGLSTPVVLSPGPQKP
The settings on record: protein: recombinant; tags: N-terminal GST; dsDNA, one strand shown. In outline: as §1

The target in experiment [3] is T3, GABPA (Homo sapiens, UniProt Q06546 1-454).
T3 sequence: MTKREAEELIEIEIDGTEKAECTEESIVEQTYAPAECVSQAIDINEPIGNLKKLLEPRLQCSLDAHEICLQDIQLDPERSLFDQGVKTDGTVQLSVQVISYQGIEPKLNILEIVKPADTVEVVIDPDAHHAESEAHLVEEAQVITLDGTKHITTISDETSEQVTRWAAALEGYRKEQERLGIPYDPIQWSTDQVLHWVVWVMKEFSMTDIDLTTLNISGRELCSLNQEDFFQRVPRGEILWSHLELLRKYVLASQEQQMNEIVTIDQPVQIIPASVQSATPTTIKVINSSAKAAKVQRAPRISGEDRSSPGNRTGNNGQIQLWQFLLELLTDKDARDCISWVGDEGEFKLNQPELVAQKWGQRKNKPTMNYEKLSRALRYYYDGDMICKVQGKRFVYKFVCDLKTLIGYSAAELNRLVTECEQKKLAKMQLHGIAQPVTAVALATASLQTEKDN
The conditions noted are these: protein: recombinant; tags: N-terminal GST; dsDNA, one strand shown. An outline of the steps: as §1

In experiment [4] the target is T4, ERG (Homo sapiens, UniProt P11308 1-479).
T4 sequence: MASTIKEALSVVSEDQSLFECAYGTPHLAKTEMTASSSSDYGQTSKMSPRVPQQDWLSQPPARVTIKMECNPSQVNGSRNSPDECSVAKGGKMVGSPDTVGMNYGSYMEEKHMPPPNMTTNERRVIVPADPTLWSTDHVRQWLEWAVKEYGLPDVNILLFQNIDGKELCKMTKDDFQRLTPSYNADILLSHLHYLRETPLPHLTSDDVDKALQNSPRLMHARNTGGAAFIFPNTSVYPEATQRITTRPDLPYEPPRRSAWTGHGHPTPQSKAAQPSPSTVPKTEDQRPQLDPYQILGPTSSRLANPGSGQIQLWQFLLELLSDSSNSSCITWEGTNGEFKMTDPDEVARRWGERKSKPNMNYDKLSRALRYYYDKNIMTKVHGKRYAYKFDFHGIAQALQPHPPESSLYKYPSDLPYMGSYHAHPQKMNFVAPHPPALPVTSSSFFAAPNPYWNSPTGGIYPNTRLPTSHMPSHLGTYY
The settings on record: protein: recombinant; tags: N-terminal GST; dsDNA, one strand shown. An outline of the steps:
as §1

Experiment [5] concerns the target ELF1 (Homo sapiens, UniProt P32519 1-619). The settings on record: protein: recombinant; tags: N-terminal GST; dsDNA, one strand shown. An outline of the steps: as §1
Experiment [6] deals with T5, EHF (Homo sapiens, UniProt Q9NZC4 1-300).
T5 sequence: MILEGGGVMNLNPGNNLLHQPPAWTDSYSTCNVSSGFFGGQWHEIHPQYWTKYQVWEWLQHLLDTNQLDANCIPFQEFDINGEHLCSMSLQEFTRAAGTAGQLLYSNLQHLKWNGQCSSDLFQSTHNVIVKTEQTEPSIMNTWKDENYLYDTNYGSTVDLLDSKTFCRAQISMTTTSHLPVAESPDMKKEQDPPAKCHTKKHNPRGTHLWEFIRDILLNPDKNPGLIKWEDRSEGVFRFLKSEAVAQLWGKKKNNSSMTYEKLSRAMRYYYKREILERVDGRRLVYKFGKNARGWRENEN
The conditions noted are these: protein: recombinant; tags: N-terminal GST; dsDNA, one strand shown. An outline of the steps: as §1

Experiment [7] concerns the target SPI1 (Homo sapiens, UniProt P17947 1-270). The conditions noted are these: protein: recombinant; tags: N-terminal GST; dsDNA, one strand shown. An outline of the steps: as §1
Experiment [8] deals with SPIB (Homo sapiens, UniProt Q01892 1-262). The conditions noted are these: protein: recombinant; tags: N-terminal GST; dsDNA, one strand shown. An outline of the steps: as §1
The target of experiment [9] is T6, ELK3 (Homo sapiens, UniProt P41970 1-407).
T6 sequence: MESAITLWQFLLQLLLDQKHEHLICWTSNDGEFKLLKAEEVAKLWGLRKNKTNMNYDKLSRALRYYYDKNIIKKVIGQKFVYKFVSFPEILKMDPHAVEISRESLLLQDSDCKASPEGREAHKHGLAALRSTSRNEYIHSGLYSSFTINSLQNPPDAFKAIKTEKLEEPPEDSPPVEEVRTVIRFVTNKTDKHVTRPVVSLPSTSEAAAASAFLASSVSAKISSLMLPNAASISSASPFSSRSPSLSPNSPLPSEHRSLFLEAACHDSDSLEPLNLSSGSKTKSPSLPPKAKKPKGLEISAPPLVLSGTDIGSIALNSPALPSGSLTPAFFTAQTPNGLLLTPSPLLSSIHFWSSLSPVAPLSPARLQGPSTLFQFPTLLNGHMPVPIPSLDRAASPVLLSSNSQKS
The settings on record: protein: recombinant; tags: N-terminal GST; dsDNA, one strand shown. In outline: as §1

The target in experiment [10] is T7, FEV (Homo sapiens, UniProt Q99581 1-238).
T7 sequence: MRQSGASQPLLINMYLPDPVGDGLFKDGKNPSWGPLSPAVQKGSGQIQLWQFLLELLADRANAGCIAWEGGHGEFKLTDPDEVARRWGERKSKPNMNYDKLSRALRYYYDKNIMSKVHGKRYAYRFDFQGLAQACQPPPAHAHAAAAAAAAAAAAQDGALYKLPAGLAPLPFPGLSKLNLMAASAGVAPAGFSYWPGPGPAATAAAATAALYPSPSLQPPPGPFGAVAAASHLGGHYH
The settings on record: protein: recombinant; tags: N-terminal GST; dsDNA, one strand shown. In outline: as §1

In experiment [11] the target is ETV5 (Homo sapiens, UniProt P41161 1-510). The conditions noted are these: protein: recombinant; tags: N-terminal GST; dsDNA, one strand shown. In outline: as §1
For experiment [12], the target named is HSF1 (Homo sapiens, UniProt Q00613 1-529). The conditions noted are these: protein: recombinant; tags: N-terminal GST; chain copies: 3; dsDNA, one strand shown. In outline:
as §1

Experiment [13] deals with T8, SPIC (Homo sapiens, UniProt Q8N5J4 1-248).
T8 sequence: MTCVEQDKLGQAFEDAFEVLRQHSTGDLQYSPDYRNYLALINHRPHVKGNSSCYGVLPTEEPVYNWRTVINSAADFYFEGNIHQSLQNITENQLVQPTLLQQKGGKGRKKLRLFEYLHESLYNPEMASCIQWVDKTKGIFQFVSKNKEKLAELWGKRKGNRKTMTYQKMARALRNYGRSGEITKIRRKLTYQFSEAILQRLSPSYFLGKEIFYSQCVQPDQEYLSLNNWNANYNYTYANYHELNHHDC
The conditions noted are these: protein: recombinant; tags: N-terminal GST; dsDNA, one strand shown. An outline of the steps:
as §1

Experiment [14] concerns the target ELF4 (Homo sapiens, UniProt Q99607 1-663). The conditions noted are these: protein: recombinant; tags: N-terminal GST; dsDNA, one strand shown. In outline: as §1
Experiment [15] addresses T9, ELK4 (Homo sapiens, UniProt P28324-2 1-405).
T9 sequence: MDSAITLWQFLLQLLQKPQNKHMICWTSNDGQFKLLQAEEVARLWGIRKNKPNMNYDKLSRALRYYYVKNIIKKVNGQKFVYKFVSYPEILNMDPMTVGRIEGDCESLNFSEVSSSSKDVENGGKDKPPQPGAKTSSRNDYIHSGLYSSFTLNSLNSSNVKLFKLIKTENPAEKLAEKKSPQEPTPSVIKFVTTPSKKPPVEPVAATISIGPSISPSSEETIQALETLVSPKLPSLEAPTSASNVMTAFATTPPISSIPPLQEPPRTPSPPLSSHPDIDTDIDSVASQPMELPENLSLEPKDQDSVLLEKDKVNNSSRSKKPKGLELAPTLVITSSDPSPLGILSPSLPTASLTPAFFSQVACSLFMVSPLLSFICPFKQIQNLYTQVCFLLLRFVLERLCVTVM
The settings on record: protein: recombinant; tags: N-terminal GST; dsDNA, one strand shown. An outline of the steps:
as §1

In experiment [16] the target is T10, ETV2 (Homo sapiens, UniProt O00321 1-342).
T10 sequence: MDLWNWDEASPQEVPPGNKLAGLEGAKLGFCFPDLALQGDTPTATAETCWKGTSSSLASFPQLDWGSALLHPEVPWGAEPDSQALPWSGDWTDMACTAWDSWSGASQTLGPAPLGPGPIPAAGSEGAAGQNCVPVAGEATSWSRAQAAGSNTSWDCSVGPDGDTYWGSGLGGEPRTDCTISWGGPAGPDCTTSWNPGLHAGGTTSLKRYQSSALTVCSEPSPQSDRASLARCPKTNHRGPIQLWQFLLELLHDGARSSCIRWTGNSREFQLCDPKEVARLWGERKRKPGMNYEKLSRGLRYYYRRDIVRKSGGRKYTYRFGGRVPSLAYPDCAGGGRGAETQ
The settings on record: protein: recombinant; tags: N-terminal GST; dsDNA, one strand shown. In outline:
as §1

The target of experiment [17] is T11, ELF3 (Homo sapiens, UniProt P78545 1-371).
T11 sequence: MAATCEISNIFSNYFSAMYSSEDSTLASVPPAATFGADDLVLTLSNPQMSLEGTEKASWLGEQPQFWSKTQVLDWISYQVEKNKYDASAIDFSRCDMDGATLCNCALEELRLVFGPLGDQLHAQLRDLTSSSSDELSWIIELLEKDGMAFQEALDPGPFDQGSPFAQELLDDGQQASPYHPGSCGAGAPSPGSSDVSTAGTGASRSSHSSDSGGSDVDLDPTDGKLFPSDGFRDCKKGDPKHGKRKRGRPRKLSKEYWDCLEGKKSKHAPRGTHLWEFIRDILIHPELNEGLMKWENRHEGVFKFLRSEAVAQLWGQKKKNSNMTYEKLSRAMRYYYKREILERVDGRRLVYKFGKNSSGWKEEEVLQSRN
The settings on record: protein: recombinant; tags: N-terminal GST; dsDNA, one strand shown. An outline of the steps: as §1

The target in experiment [18] is ETV1 (Homo sapiens, UniProt P50549 1-477). The settings on record: protein: recombinant; tags: N-terminal GST; dsDNA, one strand shown. In outline: as §1
Chain of ETV1 (P50549 whole entry): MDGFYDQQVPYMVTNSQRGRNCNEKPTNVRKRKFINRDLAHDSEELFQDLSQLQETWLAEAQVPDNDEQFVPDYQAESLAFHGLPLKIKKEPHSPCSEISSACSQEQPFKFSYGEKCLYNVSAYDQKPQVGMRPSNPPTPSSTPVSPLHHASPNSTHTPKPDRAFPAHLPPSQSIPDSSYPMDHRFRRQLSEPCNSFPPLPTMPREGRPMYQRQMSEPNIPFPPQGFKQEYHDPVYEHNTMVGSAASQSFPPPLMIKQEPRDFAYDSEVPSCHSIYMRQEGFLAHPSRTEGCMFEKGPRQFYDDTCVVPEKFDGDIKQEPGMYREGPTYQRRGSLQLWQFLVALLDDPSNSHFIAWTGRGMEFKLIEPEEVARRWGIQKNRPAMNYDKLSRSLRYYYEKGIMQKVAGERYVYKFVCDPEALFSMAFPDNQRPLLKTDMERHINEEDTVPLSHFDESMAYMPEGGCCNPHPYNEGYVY

Chain of ELF1 (P32519 whole entry): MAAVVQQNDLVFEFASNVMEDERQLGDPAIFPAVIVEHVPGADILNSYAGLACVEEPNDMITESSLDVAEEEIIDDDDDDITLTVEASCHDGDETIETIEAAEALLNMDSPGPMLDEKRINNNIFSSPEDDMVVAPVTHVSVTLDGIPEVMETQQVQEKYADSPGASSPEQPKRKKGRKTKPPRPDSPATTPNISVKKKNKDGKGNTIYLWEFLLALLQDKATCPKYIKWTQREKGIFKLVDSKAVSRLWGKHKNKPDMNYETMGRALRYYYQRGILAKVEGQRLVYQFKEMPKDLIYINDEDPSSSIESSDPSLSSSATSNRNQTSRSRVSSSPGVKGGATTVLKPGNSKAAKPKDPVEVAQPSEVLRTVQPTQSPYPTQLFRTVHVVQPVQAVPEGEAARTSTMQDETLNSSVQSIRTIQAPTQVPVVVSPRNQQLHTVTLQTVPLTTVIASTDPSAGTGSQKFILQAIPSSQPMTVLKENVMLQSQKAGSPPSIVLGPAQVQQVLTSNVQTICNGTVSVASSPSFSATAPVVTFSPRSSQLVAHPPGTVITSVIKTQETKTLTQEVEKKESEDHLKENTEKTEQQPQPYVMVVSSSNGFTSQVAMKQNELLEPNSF
Chain of HSF1 (Q00613 whole entry): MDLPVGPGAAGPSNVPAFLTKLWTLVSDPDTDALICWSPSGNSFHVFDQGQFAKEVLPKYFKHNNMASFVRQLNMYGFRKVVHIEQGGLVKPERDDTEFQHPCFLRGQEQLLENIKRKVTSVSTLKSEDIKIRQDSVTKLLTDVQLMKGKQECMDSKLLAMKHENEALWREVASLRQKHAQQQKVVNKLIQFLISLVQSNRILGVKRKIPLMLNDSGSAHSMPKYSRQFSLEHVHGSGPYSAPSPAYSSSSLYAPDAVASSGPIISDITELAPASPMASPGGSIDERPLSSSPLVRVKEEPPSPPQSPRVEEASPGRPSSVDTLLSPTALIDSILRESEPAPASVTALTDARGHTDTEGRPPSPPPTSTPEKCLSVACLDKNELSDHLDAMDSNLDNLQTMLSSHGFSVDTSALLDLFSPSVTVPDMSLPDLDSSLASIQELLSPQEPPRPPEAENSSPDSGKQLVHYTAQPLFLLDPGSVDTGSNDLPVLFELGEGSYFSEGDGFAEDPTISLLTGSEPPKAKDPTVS
Chain of ELF4 (Q99607 whole entry): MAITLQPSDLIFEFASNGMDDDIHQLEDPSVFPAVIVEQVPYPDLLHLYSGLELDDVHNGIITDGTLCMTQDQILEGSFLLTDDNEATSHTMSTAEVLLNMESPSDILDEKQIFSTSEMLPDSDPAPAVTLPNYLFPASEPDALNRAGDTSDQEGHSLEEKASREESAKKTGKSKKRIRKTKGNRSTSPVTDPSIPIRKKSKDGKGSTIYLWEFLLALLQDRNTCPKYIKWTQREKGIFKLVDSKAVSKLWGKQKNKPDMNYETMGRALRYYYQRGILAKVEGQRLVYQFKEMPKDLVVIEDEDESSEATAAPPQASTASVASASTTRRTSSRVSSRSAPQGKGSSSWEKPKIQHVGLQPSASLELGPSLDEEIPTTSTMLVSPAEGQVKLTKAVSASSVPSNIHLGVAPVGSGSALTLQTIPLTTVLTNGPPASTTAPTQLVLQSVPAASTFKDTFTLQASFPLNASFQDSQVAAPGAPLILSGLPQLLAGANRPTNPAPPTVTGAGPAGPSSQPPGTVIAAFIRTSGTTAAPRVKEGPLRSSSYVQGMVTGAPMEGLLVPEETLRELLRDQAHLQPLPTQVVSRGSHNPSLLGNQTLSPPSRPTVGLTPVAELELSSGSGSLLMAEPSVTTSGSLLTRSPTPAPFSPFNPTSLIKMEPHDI
Chain of ETV5 (P41161 whole entry): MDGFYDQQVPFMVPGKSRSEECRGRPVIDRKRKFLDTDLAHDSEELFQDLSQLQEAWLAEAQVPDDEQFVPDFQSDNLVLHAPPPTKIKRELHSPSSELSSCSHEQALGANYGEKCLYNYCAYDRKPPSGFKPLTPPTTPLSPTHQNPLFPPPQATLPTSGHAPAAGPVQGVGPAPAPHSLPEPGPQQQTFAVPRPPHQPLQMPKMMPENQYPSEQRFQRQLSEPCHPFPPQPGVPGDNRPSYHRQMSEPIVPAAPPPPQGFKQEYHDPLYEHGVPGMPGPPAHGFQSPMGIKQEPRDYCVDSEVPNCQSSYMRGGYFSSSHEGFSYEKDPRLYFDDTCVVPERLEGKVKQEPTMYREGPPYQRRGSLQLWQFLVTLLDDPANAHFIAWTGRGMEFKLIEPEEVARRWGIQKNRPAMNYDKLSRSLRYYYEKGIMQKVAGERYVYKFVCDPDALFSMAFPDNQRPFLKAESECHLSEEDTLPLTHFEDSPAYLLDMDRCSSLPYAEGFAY
Chain of SPIB (Q01892 whole entry): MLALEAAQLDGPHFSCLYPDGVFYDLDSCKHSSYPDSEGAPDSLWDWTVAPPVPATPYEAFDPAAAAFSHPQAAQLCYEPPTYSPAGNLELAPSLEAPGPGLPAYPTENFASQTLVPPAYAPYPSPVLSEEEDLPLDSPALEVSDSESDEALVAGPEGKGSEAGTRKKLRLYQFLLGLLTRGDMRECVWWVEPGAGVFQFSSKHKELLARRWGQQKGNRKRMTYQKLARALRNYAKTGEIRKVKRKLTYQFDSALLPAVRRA

For the sequence AACACG, the binding signal in [1] is 1.26 fold enrichment (6-mer frequency, TF over GST control); in experiment [2], 1.23 fold enrichment (6-mer frequency, TF over GST control); in experiment [3], 1.1 fold enrichment (6-mer frequency, TF over GST control); in experiment [4], 1.22 fold enrichment (6-mer frequency, TF over GST control); in experiment [5], 1.18 fold enrichment (6-mer frequency, TF over GST control); in experiment [6] it was 1.14 fold enrichment (6-mer frequency, TF over GST control). Moreover, the binding signal in experiment [7] is 1.17 fold enrichment (6-mer frequency, TF over GST control); in experiment [8], 1.13 fold enrichment (6-mer frequency, TF over GST control); in experiment [9], 1.16 fold enrichment (6-mer frequency, TF over GST control); in [10], 1.19 fold enrichment (6-mer frequency, TF over GST control); in [11], 1.25 fold enrichment (6-mer frequency, TF over GST control); in experiment [12], 1.02 fold enrichment (6-mer frequency, TF over GST control). The binding signal was 1.33 fold enrichment (6-mer frequency, TF over GST control) in [13]; 1.24 fold enrichment (6-mer frequency, TF over GST control) in [14]; 1.22 fold enrichment (6-mer frequency, TF over GST control) in [15]; 1.07 fold enrichment (6-mer frequency, TF over GST control) in experiment [16]; 1.19 fold enrichment (6-mer frequency, TF over GST control) in experiment [17]; 1.24 fold enrichment (6-mer frequency, TF over GST control) in [18].
